Laboratory results: PubChem BioAssay (NCI)
About 83,000 compounds went through this panel and 20% of them were active in at least one assay; those are over-represented in the sample as a whole.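 Interpretation: 100, growth as untreated; towards 0, rising growth inhibition; 0, no net growth; 0 to -100, cell death. Compounds scoring below 10 were considered active.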 Values without a mark were called inactive. Calls of active or inactive are those of the source.

Assays:
Assay in all cases: NCI-60 one-dose screen, 48 h (100 = growth as untreated, 0 = no growth, -100 = all killed)
Details in all cases: 10 µM unless noted
SR leukemia = test system: SR leukemia
RPMI-8226 leukemia = test system: RPMI-8226 leukemia
OVCAR-8 ovarian = test system: OVCAR-8 ovarian
OVCAR-5 ovarian = test system: OVCAR-5 ovarian
OVCAR-4 ovarian = test system: OVCAR-4 ovarian
SK-OV-3 ovarian = test system: SK-OV-3 ovarian
IGROV1 ovarian = test system: IGROV1 ovarian
OVCAR-3 ovarian = test system: OVCAR-3 ovarian
HS 578T breast = test system: HS 578T breast
NCI/ADR-RES ovarian = test system: NCI/ADR-RES ovarian

SMILES	growth (SR leukemia)	growth (RPMI-8226 leukemia)	growth (OVCAR-8 ovarian)	growth (OVCAR-5 ovarian)	growth (OVCAR-4 ovarian)	growth (SK-OV-3 ovarian)	growth (IGROV1 ovarian)	growth (OVCAR-3 ovarian)	growth (HS 578T breast)	growth (NCI/ADR-RES ovarian)
COc1ccccc1CNCCCN1C(=O)c2ccc3c4c(ccc(c24)C1=O)C(=O)N(CCCCNCCCN)C3=O	11.3%	10.6%	-16% (active)	69.8%	-90.4% (active)	56.9%	-25% (active)	-30.4% (active)	31.5%	72.6%
Cc1cc(-c2ccc(N=Nc3c(S(=O)(=O)O)cc4cc(S(=O)(=O)O)cc(O)c4c3O)c(C)c2)ccc1N=Nc1c(S(=O)(=O)O)cc2cc(S(=O)(=O)O)cc(O)c2c1O	148%	114%	99.5%	99.4%	103%	88.9%	80.6%	120%	78.6%	108%
C=C1C(=O)O[C@H]2[C@H]1CC/C(COC(=O)NCc1cn(C)c3ccccc13)=C\CC[C@@]1(C)O[C@@H]21	6.96% (active)	-29.3% (active)	4.58% (active)	23%	12%	60.2%	0.634% (active)	-80.8% (active)	49.6%	19%
O=C(N/N=C/c1ccccc1O)c1ccncc1	49.4%	53.9%	52.3%	71.1%	48.9%	63.1%	53.8%	18.2%	94.3%	38.1%
COc1ccc(/C(C)=N/NC(=O)c2ccc(S(C)(=O)=O)cc2)cc1OC	97.6%	130%	110%	106%	97.7%	88.4%	109%	113%	100%	113%
c1ccc2c(N=NSc3ncnc4nc[nH]c34)c3ccccc3nc2c1	-28.1% (active)	-1.28% (active)	-25.7% (active)	-9.11% (active)	-8.92% (active)	-14.2% (active)	6.28% (active)	5.13% (active)	53.6%	-33.4% (active)
O=C(O)c1cc2cc(OCc3ccccc3)ccc2[nH]1	104%	94.3%	87.9%	109%	97.5%	94.7%	110%	102%	97.1%	109%
C=C1C(=O)O[C@H]2[C@H]1CC/C(COC(=O)N[C@@H](Cc1c[nH]c3ccccc13)C(=O)OC)=C\CC[C@@]1(C)O[C@@H]21	3.24% (active)	-14.2% (active)	37.1%	66%	72.2%	78.8%	0.0104% (active)	-40.3% (active)	77.8%	88.2%
COc1ccc(C(=O)C(CN(C)C)c2ccc(OC)cc2)cc1 (stereo not given)	0.837% (active)	1.35% (active)	42.2%	94.8%	73.1%	98.8%	86.9%	-4.36% (active)	92.2%	67.3%
O=S(=O)(Nc1ccc2ccccc2c1)N1CCCCC1	38.1%	82.4%	68.2%	79.1%	85.1%	52%	36.3%	53.2%	47.5%	6.41% (active)
N/C(=N\OC(=O)c1ccccc1)C(Cc1ccccc1)C(=O)NOC(=O)c1ccccc1 (stereo not given)	6.24% (active)	16.4%	38%	101%	66.8%	103%	-63.2% (active)	51.3%	-14.5% (active)	18.3%
COc1cccc(-c2nc3sccn3c2-c2ccnc(NCCN3CCCNS3(=O)=O)n2)c1	59.5%	102%	83.8%	112%	81.5%	54.8%	75%	102%	105%	105%
COc1cccc(/C=N\Nc2ccc([N+](=O)[O-])cn2)c1O	48.3%	62.6%	10.6%	104%	29.5%	68.7%	36.2%	8.54% (active)	63.9%	18.6%
CC(C)CC1NC(=O)C(CC(C)C)N(CO)C1=O (stereo not given)	96.4%	81.1%	107%	106%	113%	102%	106%	123%	106%	117%
O=C(/C=C/c1ccc(F)cc1)N1CCN(C(=O)/C=C/c2ccc(C(F)(F)F)cc2)CC1	114%	124%	105%	109%	116%	118%	122%	113%	123%	113%
N#CCCn1cnc2c(N)ncnc21	98%	101%	96.5%	98.4%	107%	99.6%	125%	109%	99.5%	109%
CCOC(=O)c1ccc2c(c1)nc(-c1ccc(Cl)cc1)n2-c1cc(C(C)(C)C)[nH]n1	-22.3% (active)	75.6%	70.1%	60.5%	63.5%	18.9%	42.3%	13.5%	53.9%	4.4% (active)
O=C(CCl)N1c2ccccc2Oc2ccc3ccccc3c21	9.32% (active)	-24.7% (active)	-35.5% (active)	22.4%	20.7%	30.7%	-70.2% (active)	-95.1% (active)	-12.6% (active)	-11.9% (active)
CCOC(=O)c1cc(N)nc2ccccc12	102%	106%	108%	109%	109%	101%	120%	109%	82.7%	104%
O=C(/C=C/c1cn(-c2ccccc2)nc1-c1ccccc1)OCc1cn(-c2cccc([N+](=O)[O-])c2)nn1	87.4%	80.4%	82.6%	94.1%	83.3%	83.5%	98.2%	96.8%	89.9%	95.4%
C#CCO[C@H]1CC[C@H](OCC#C)[C@@H]2[C@H]1[C@H]1C[C@@H]3[C@@]4(C)CCC[C@@](C)(C(=O)OC)[C@@H]4CC[C@@]23C=C1C(C)C	20.5%	11.7%	82%	92.1%	99.3%	88.6%	0.137% (active)	75.4%	114%	71.4%
COc1cccc(-c2cc(-c3cccs3)c(C#N)c(=O)[nH]2)c1	105%	98.3%	100%	113%	104%	113%	108%	109%	96.4%	116%
CCC1=CC2CN(C1)Cc1c([nH]c3ccccc13)[C@@](C(=O)OC)(c1cc3c(cc1OC)N(C)[C@H]1[C@@](O)(C(=O)OC)[C@H](OC(C)=O)[C@]4(CC)C=CCN5CC[C@]31[C@@H]54)C2 (stereo not given in full)	6.9% (active)	31.4%	21.3%	15.6%	29.6%	7.75% (active)	35.7%	-29.6% (active)	29.1%	-16.1% (active)
COc1cc(OC)c(Cl)cc1N	109%	104%	104%	111%	109%	100%	114%	103%	77.9%	109%
Oc1ccccc1-c1nnc(COc2ccc(Cl)cc2Cl)o1	36%	39.4%	36.8%	89.1%	49.3%	60.7%	50.7%	20.2%	78.2%	30.6%
c1ccc(-c2nnn(-c3ccccc3)n2)cc1	89%	98.6%	107%	105%	106%	106%	104%	111%	112%	116%
CNC(=O)c1c(NC(=O)c2cccc(C(F)(F)F)c2)sc2c1CCC(=O)C2	1.53% (active)	-33% (active)	8.86% (active)	-22.2% (active)	-81.5% (active)	-5.12% (active)	-24.8% (active)	3.37% (active)	17.7%	-7.1% (active)
